In the library only some 2.2% were active in any assay of this set; here they are far more common.
APP transl inh: APP translation inhibition | SH-SY5Y APP 5'UTR-luciferase reporter, luminescence | 190,000 compounds, 0.82% hits | AID 1285 | inhibition, % at 2 µM;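 active = inhibition above a set limit, derived from the sample mean plus 3 SD, cut at about 45% in these data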
KLF5 inh: suppresses KLF5 promoter-driven expression; DLD-1 KLF5 promoter-luciferase reporter, luminescence; AID 1700; 290,000 compounds, 0.23% hits; inhibition, % at 5 µM;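 active = inhibition above a per-plate limit of that plate's mean compound inhibition plus 3 SD, cut at about 60% in these data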;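 also: higher means less KLF5 promoter-driven luciferase light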
aSyn 5UTR inh: MLPCN primary screen, SNCA 5' untranslated region | alpha-synuclein 5'UTR reporter, inhibitor activity | inhibition, % (tested at 7.5 µM) | 300,000 compounds, 0.82% hits; in the data active = inhibition above about 60%;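 also: H4 neuroglioblastoma cells stably carrying SNCA 5'UTR luciferase fusion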
IEC-6 cytotox: counter-screen for KLF5 inhibitors: cytotoxicity in IEC-6 cells. 290,000 compounds, 0.78% hits. IEC-6 cytotoxicity, luminescence viability. inhibition, % at 5 µM. AID 1825; in the data active = inhibition above about 22%
BaF3 tox: reduces parental Ba/F3 cell viability, JAK2V617F counter-screen; CellTiter-Glo ATP luminescence; 220,000 compounds, 1.1% hits; AID 1486; inhibition, % at 5.6 µM;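 active = inhibition above a per-campaign cutoff, the mean inhibition of all tested compounds plus 3 SD, cut at about 27% in these data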
Ba/F3 V617F tox: loss of viability in JAK2V617F-driven Ba/F3 cells. inhibition, % at 5.6 µM. AID 1446. 220,000 compounds, 1.1% hits. Ba/F3 EpoR-JAK2V617F viability, ATP luminescence;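 active = inhibition above the campaign mean plus 3 SD over all tested compounds, cut at about 24% in these data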;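 also: cytokine-independent growth of Ba/F3 cells driven by EpoR plus mutant JAK2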
BaF3 tox 2: parental Ba/F3 viability inhibition for JAK2V617F counter-screen; shares compounds with Ba/F3 V617F tox; CellTiter-Glo luminescence; cells kept alive by added IL-3; inhibition, % at 5.6 µM; 580 compounds, 31% hits;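 active = cell growth inhibition above the hit limit set in the earlier mutant JAK2 cell screen, cut at about 27% in these data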
JAK2V617F confrm: Ba/F3 EpoR-JAK2V617F viability loss, confirmation. shares compounds with Ba/F3 V617F tox. CellTiter-Glo luminescence. AID 1521. 580 compounds, 66% hits. inhibition, % at 5.6 µM;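 active = mean inhibition above the hit cutoff derived in the earlier primary screen, cut at about 25% in these data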;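 also: higher means lower luminescence from reduced cell ATP and viability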
A number is an active result; . = inactive; / = not tested or not shown.

SMILES	APP transl inh	KLF5 inh	aSyn 5UTR inh	IEC-6 cytotox	BaF3 tox	Ba/F3 V617F tox	BaF3 tox 2	JAK2V617F confrm
CN1CCN(C(=S)Nc2ccc(Cl)cc2)CC1	.	.	.	.	.	27.0	.	45.8
O=C(c1ccc2ncsc2c1)N1CCN(c2ccccc2Cl)CC1	.	.	.	.	.	.	/	/
O=C(C=C=Nc1ccccc1)C(=O)N=C=Cc1ccccc1	/	.	.	.	.	68	.	79
Cc1ccc(Nc2nc(-c3ccc(O)c(O)c3)cs2)nc1	.	.	.	.	.	92	95	99
Cc1ccc(/C=N/NC(=O)c2cccnc2)o1	.	.	.	.	.	.	/	/
O=C(O)COc1ccccc1/C=C1\SC(=S)N(c2cccnc2)C1=O	/	.	.	.	.	81.8	.	.
CCOC(=O)c1c(NC(=O)/C=C/C(=O)O)sc(C)c1-c1ccc(C(C)(C)C)cc1	.	.	.	.	.	27.6	.	43.0
CCOc1ccc(N2C(=O)CC(Sc3nnnn3-c3ccccc3)C2=O)cc1 (configuration not stated)	.	.	.	.	.	32.8	.	.
CN1/C(=C/c2cc[n+](C)c3ccccc23)C=Cc2ccccc21	.	.	/	.	63	76	/	/
CCn1c(CN2CCN(C(c3ccccc3)c3ccccc3)CC2)nc2c1c(=O)n(C)c(=O)n2C	/	.	.	.	/	/	/	/
COc1ccc(C(=O)/C=C/Nc2ccc(S(=O)(=O)Nc3cccc(C(C)=O)c3)cc2)cc1	.	.	.	.	.	31.4	.	29.9
Cc1ccc(S(=O)(=O)N2CCOC2CNC(=O)C(=O)NCc2ccc3c(c2)OCO3)cc1 (configuration not stated)	/	.	.	.	/	/	/	/
Cc1ccc(NC(=S)N(CCCN2CCC(C)CC2)Cc2ccco2)cc1C	.	.	.	.	.	24.5	29.4	46.1
S=C(NCCc1ccccc1)NCCN1CCOCC1	/	.	.	.	/	/	/	/
CCN(CC)Cc1c(C(=O)N/N=C/c2ccccn2)nnn1-c1nonc1N	/	.	.	.	/	/	/	/
Cc1ccc(NC(=O)C2=C(c3ccccc3)S(=O)(=O)CCS2(=O)=O)cc1	93	.	.	.	.	71	40	99
Cc1cc(N/N=C/c2ccccc2O)c2ccccc2n1	/	.	.	.	/	/	/	/
COCCNC(=O)C(c1ccc(F)cc1)N(Cc1cccs1)C(=O)CCC(=O)Nc1ccccn1 (configuration not stated)	/	.	.	.	/	/	/	/
Cc1cccc(N2CCN(Cc3cn(C)nc3-c3ccccc3F)CC2)n1	74.0	.	.	53.5	.	24.2	75.8	96.5
COc1ccc(F)cc1C(=O)C1CCCN(C(=O)c2cccc(N(C)C)c2)C1 (configuration not stated)	.	.	.	.	.	102	.	.
COC1(OC)C(/C=C/c2ccc(Cl)cc2)C(C#N)(C#N)C1(OC)OC (configuration not stated)	.	.	.	.	.	81.1	.	72.7
COc1ccc2cc(C(=O)N/N=C/c3sc4ccccc4c3O)ccc2c1	.	.	.	.	.	.	/	/
Cc1nn(Cc2ccccc2Cl)c2sc(C(=O)Nc3nccs3)cc12	.	.	.	.	.	.	/	/
Clc1ccc(-c2c[n+](Cc3cccc(Cl)c3)c3n2CCC3)cc1	.	.	.	.	64	77	/	/
NNC(=O)c1cccc(COc2ccccc2Br)c1	.	.	.	.	.	.	/	/
SMILES	APP transl inh	KLF5 inh	aSyn 5UTR inh	IEC-6 cytotox	BaF3 tox	Ba/F3 V617F tox	BaF3 tox 2	JAK2V617F confrm
CCN(CC)CCCNC(=O)c1cc(-c2ccc(Cl)cc2)on1	.	.	.	.	.	24.0	.	.
Cc1cccc(OCC(=O)Nc2cc(C)c(C)cc2O)c1	.	.	.	.	.	.	/	/
Cc1ccc(-n2nc3c(c2NC(=O)c2ccccc2)CS(=O)(=O)C3)cc1C	/	.	.	.	/	/	/	/
Cc1ccc(C(=O)CCNc2ccc(Br)cc2)o1	.	.	.	.	.	.	/	/
CC(OC(=O)Cc1c(F)cccc1Cl)C(=O)NC1(C#N)CCCCC1 (configuration not stated)	/	/	.	/	/	/	/	/
O=S1(=O)C=C(Sc2nnc(-c3ccccc3)o2)c2ccccc21	96	.	.	.	.	34	94	98
N#CC1=C2SCC(O)(c3ccccc3)N2C(=O)CC1c1ccccc1F (configuration not stated)	.	.	.	.	.	27	.	25
CCOC(=S)SCC(=O)Nc1nc(-c2ccc(Br)cc2)cs1	.	.	70	.	.	27	71	99
CC(/C=C/c1ccccc1)=N\NC(=O)Cn1cncn1	/	.	.	.	.	31	.	.
CCC(C)C1Nc2ccc(C(=O)NCCc3ccc(OC)c(OC)c3)cc2NC1=O (configuration not stated)	/	.	.	.	/	/	/	/
CCn1c(SCC(=O)Nc2ccccc2)nc2ccccc2c1=O	/	.	.	.	/	/	/	/
CN1CCN(CC(=O)N2c3ccccc3C(C)(c3ccc(Cl)cc3)CC2(C)C)CC1 (configuration not stated)	.	.	.	.	.	.	/	/
COc1c(Cl)cc(C(=O)NN)cc1Cl	92	.	99	52	.	42	.	.
Cc1ccc(/C=[N+](\[O-])c2ccc(N(C)C)cc2)c2nsnc12	60.9	.	.	.	.	46.5	.	.
O=C(Cn1nc(CNc2ccc(Cl)cc2)[n+]2c1CCCCC2)c1ccc(Br)cc1	.	.	.	.	.	.	/	/
Cc1cc(NC(=O)c2sc(Nc3ccc(F)cc3)nc2N)no1	.	.	.	.	.	98	65	99
COc1ccc(CCNC(=O)c2cc(S(=O)(=O)N3CCOCC3)cn2C)cc1OC	/	.	.	.	/	/	/	/
Cc1ccc(CNS(=O)(=O)c2ccc(-c3cnc(C4CC4)o3)cc2)cc1	/	.	.	.	/	/	/	/
COc1ccc(C(=O)C[n+]2ccc(-c3nnc4n3CCCCC4)cc2)cc1	/	.	.	.	.	.	/	/
COCCNC(=O)CN1N=C(c2ccc(OC)cc2)CCC1=O	/	.	.	.	/	/	/	/
CCN(CC)C(=O)C1=C(C)NC(=O)NC1c1c(F)cccc1Cl (configuration not stated)	.	.	.	.	.	28.5	.	.
Oc1ccc(/C=N/Nc2nc(N3CCCC3)nc(N3CCCC3)n2)cc1O	.	.	.	.	.	45.9	70.8	98.0
CCOc1ccc(NCCC#N)cc1	.	.	.	.	.	44.2	.	.
Cc1ccc(NC(=O)CCN2C(=O)C3CCCCC3C2=O)cc1[N+](=O)[O-] (configuration not stated)	/	/	.	/	/	/	/	/
COc1ccc(N(CC(=O)N2CCN(c3cccc(C)c3C)CC2)S(=O)(=O)c2c(C)noc2C)cc1	/	.	.	.	/	/	/	/
O=C(Nc1ccc(NC(=S)NC(=O)C(c2ccccc2)c2ccccc2)cc1)c1ccccc1	.	.	.	.	.	28	29	64
O=C(COC(=O)C1CCN(c2ccc(C(F)(F)F)cn2)CC1)NCc1ccc(F)cc1	/	/	.	/	/	/	/	/
CCC(=O)Nc1cccc(-c2ccc(N3CCC(C)CC3)nn2)c1	/	.	.	.	/	/	/	/
Cc1cccc(CS(=O)(=O)c2nnc([C@H](Cc3ccccc3)NC(=O)OC(C)(C)C)o2)c1	72	.	.	.	.	44	.	82

Compound activity (PubChem BioAssay)
